Potency, outcome and max response data for 6 molecules are collected here from PubChem BioAssay (NCATS).

Values without a mark were called inactive. Inconclusive results are not listed. Active and inactive are the calls of the source. The call rests on the fitted dose curve; in most records, active means well fitted curve in the direction sought with a large enough effect; inconclusive means small, poorly fitted or top-dose-only effect, or another doubt; inactive means no such curve, though single readings can be large; an effect the other way counts as inactive or inconclusive.

The subject of assay [1] is Zika virus NS2B-NS3 protease (linked construct). The experiment in a line: Primary screen NINDS Rhodamine qHTS for Zika virus inhibitors (AID 1347160). Further: nearly all actives have a fitted effect of over 55% in size. In short, it runs like this:
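Rhodamine110-peptide cleavage (1.5 µM substrate) by 25 nM linked NS2B-NS3 enzyme at pH 8.0 (Tris, Tween 20), after 15 min RT preincubation with compounds; 15-min fluorescence change normalized to controls and Hill-fitted.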

Assay [2] has as its target Calcium and integrin-binding protein 1 (Homo sapiens) (UniProt Q99828). The experiment in a line: Primary qHTS for Identification of Calcium Integrin Binding Protein 1 (CIB1) Competitor (AID 1508620).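 Further: GST tagged CIB1 binding a fluorescein labelled alphaIIb integrin peptide tracer; top concentration of the series differs between compounds; on the % scale 0 is the no-effect control and ±100 the full control effect.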 In short, it runs like this:
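Fluorescence polarization competition: CIB1-GST (1 uM final) preincubated with compound 15 min at room temperature, then FITC-labeled alphaIIb peptide (100 nM final) added for another 15 min. Polarization read at Ex 480/Em 540.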
(In qHTS, concentration-response curves come from the screen itself.)

Assay [3] deals with Glutathione peroxidase 1 (Homo sapiens) (UniProt P07203). The experiment in a line: Primary qHTS Assay for Inhibitors of Recombinant Selenoprotein Glutathione Peroxidase 1 (GPX1) (AID 1845191). Further: nearly all actives have a fitted effect of over 65% in size. In short, it runs like this:
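GPX1 10 nM, GR 100 nM, GSH 1 mM, NADPH 0.5 mM, CHP 0.5 mM (final). 30-min cpd preincubation, RT. Ex340/Em450 read t=0, t=15 min.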

Assay [4] addresses Phospholipid hydroperoxide glutathione peroxidase GPX4 (Homo sapiens) (UniProt P36969). The experiment in a line: Primary qHTS Assay for Inhibitors of Recombinant Selenoprotein Glutathione Peroxidase 4 (GPX4) (AID 1845192). Further: nearly all actives have a fitted effect of over 65% in size. In short, it runs like this: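 qHTS, GR-coupled: GPX4 200 nM + cpd 30 min RT → GSH 1 mM, NADPH 0.5 mM, GR 100 nM → CHP 0.5 mM start; fluor 340/450 at t0 and t15 min; no-enzyme wells as control.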

For assay [5], the target named is Luciferin 4-monooxygenase (Photinus pyralis) (UniProt P08659). The experiment in a line: Primary firefly luciferase (FLuc) qHTS assay for identification of artifact compounds. (AID 1845220). Further: nearly all actives have a fitted effect of over 60% in size. The settings on record: outcome: dose series up to 54.1 µM unless noted. In short, it runs like this:
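In this counter-screen for luciferase artifacts, test compounds met substrate (10 uM each luciferin and ATP) before 10 nM enzyme started the reaction. Light output was measured 5 min later.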

A short description of assay [6]: Primary fluorescence-based thiol-reactive (MSTI) qHTS assay for identification of artifact compounds. (AID 1845221).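 Further: thiol-reactive compounds lower the probe fluorescence signal; nearly all actives have a fitted effect of over 65% in size.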 A digest of the protocol:
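Reactivity toward the thiol probe MSTI (4 uM) is scored by fluorescence at Ex/Em 525/598 nm after 1 h at room temperature. Acetyl-MSTI and MSTI define the activity scale.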

Assay [7] deals with Nanoluciferase (engineered Oplophorus gracilirostris luciferase). The experiment in a line: Primary Nanoluciferase (NLuc) qHTS assay for identification of artifact compounds. (AID 1845222).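 Further: NLuc secreted into diluted conditioned medium of S16 cells.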 A digest of the protocol:
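Using secreted nanoluciferase in S16 culture medium (0.22 um filtered, 1:55 dilution), compounds were preincubated 15 min at RT. Signal was generated with Nano-Glo reagent (1:100) over 5 min.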

Assay [8] in a line: Primary redox qHTS assay for identification of artifact compounds. (AID 1845223).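 Further: 0% = DMSO and 100% = reference compound.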 In short, it runs like this: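 Redox-cycling detection via DTT (250 uM final) oxidation coupled to Amplex Red (25 uM)/HRP (250 mU/mL) in HBSS. 15 min preincubation plus 30 min after DTT, room temperature. Ex/Em 525/598 nm; 4-parameter Hill fit against DMSO and 10 uM DA3003.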
The subject of another assay is HaCat. The experiment in a line: Cytotoxic Profiling of Annotated Libraries Using Quantitative High-Throughput Screening (AID 1296008). Further: nearly all actives have a fitted effect of over 60% in size. On max response: on the % scale 0 is the no-effect control and ±100 the full control effect. Conditions: Five cell lines viability, CellTiter-Glo ATP luminescence, 48-72 h; max response: hits give low values. A digest of the protocol:
(§1)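 Compounds were pin-transferred onto cells and incubated 48 or 72 hr at 37 degree Celsius, 95% humidity. CellTiter-Glo was added, plates sat 10 min at room temperature, then ATP-coupled luminescence was imaged as the viability read-out.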
(In general: In ATP-based viability assays light output follows the ATP content of the culture.)

The next assay has as its system C33A. The experiment in a line: Primary qHTS to identify gynecologic anti-cancer compounds using libraries of approved drugs and bioactive compounds (AID 1345084). Further: nearly all actives have a fitted effect of over 55% in size. Further: potency means the concentration at half of the fitted maximal effect. The settings on record: Gynecologic cancer cell panel viability, ATPlite luminescence, 48 h; series mostly up to 57.5 µM. A digest of the protocol:
(§2)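 Measured: luminescence after ATPlite addition (15 min, RT). Exposure: 48 h, 37 C, 5% CO2.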

In the next assay the test system is CASKI. The description is as above. Conditions: Gynecologic cancer cell panel viability, ATPlite luminescence, 48 h; series mostly up to 57.5 µM. A digest of the protocol:
as §2

The next assay concerns Es-2. The assay is described as above. Conditions: Gynecologic cancer cell panel viability, ATPlite luminescence, 48 h; series mostly up to 57.5 µM. A digest of the protocol:
as §2

In another assay the test system is Hek293T. Described as above. The settings on record: Gynecologic cancer cell panel viability, ATPlite luminescence, 48 h, control line for the selectivity index; series mostly up to 57.5 µM. In short, it runs like this: as §2
For the next assay, the system named is JEG-3. Described as above. Conditions: Gynecologic cancer cell panel viability, ATPlite luminescence, 48 h; series mostly up to 57.5 µM. A digest of the protocol:
as §2

The next assay concerns OV90. Described as above. The settings on record: Gynecologic cancer cell panel viability, ATPlite luminescence, 48 h; series mostly up to 57.5 µM. A digest of the protocol:
as §2

For another assay, the system named is PA-1. Described as above. The settings on record: Gynecologic cancer cell panel viability, ATPlite luminescence, 48 h; series mostly up to 57.5 µM. In short, it runs like this: as §2
Another assay relates to Tov-21-G. Described as above. The settings on record: Gynecologic cancer cell panel viability, ATPlite luminescence, 48 h; series mostly up to 57.5 µM. In short, it runs like this:
as §2

The next assay relates to Tov112D. The description is as above. Conditions: Gynecologic cancer cell panel viability, ATPlite luminescence, 48 h; series mostly up to 57.5 µM. A digest of the protocol:
as §2

In a further assay the test system is NIH3T3. The experiment in a line: Cytotoxic Profiling of Annotated Libraries Using Quantitative High-Throughput Screening (AID 1296008). Further: nearly all actives have a fitted effect of over 60% in size. On max response: on the % scale 0 is the no-effect control and ±100 the full control effect. Conditions: Five cell lines viability, CellTiter-Glo ATP luminescence, 48-72 h; max response: hits give low values. A digest of the protocol: as §1
The subject of another assay is CAOV3. The experiment in a line: Primary qHTS to identify gynecologic anti-cancer compounds using libraries of approved drugs and bioactive compounds (AID 1345084). Further: nearly all actives have a fitted effect of over 55% in size. Further: potency means the concentration at half of the fitted maximal effect. Conditions: Gynecologic cancer cell panel viability, ATPlite luminescence, 48 h; series mostly up to 57.5 µM. A digest of the protocol:
as §2

Sequence of Calcium and integrin-binding protein 1 (Homo sapiens) (Q99828 whole entry, looked up): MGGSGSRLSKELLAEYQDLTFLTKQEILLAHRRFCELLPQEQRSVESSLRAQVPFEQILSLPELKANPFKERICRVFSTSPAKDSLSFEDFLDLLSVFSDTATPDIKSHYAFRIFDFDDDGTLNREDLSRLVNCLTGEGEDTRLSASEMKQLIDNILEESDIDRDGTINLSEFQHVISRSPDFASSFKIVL
Sequence of Glutathione peroxidase 1 (Homo sapiens) (P07203 whole entry, looked up): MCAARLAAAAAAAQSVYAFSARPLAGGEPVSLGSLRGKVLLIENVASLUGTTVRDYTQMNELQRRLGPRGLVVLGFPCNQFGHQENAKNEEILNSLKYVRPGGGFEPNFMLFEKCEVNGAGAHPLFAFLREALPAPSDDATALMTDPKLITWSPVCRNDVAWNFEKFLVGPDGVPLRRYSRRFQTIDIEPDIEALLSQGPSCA
Sequence of Phospholipid hydroperoxide glutathione peroxidase GPX4 (Homo sapiens) (P36969 whole entry, looked up): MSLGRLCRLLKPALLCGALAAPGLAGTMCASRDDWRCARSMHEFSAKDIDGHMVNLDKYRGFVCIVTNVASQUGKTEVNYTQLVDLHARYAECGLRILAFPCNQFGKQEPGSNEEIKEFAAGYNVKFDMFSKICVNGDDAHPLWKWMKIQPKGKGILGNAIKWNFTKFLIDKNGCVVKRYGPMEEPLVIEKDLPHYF

As to `O=C(N[C@H]1CN2CCC1CC2)c1cc2cccc(Cl)c2s1`, the Potency result in assay [1], in assay [2], in [3], in assay [4], in assay [6] and in [7] was “inactive” throughout. For the same molecule, the Potency entry (in assay [8]; with C33A; in the assay with CASKI; with Es-2; in the assay with Hek293T; in the assay on JEG-3) was “inactive” in each case. In addition, the Potency entry in the assay on OV90, with PA-1, with Tov-21-G and in the assay on Tov112D was “inactive” throughout. The molecule was called inactive in assay [5]. Moreover, in the assay on HaCat, the max response was -4.19%.

On to `C[C@H]1CN(CC[C@H](O)C2CCCCC2)CC[C@@]1(C)c1cccc(O)c1`, for which the Potency entry in assay [1], in assay [2], in assay [3], in assay [4], in assay [6] and in assay [7] was “inactive” in each case. The Potency entry (in assay [8]; in the assay with C33A; with CAOV3; in the assay with CASKI; with Es-2; with Hek293T) was “inactive” throughout. Further, the Potency result in the assay with JEG-3, in the assay with OV90, with PA-1, in the assay on Tov-21-G and with Tov112D was “inactive” throughout. In addition, the molecule was called inactive in assay [5]. The results for the max response with HaCat and with NIH3T3 were 3.77% and -4.6%, respectively.

For the molecule `CCCCOC(=O)c1ccnc2cc(C(OCCN3CCCCC3)c3ccccc3Cl)sc12` (stereo unspecified), the Potency result (in assay [1]; in assay [2]; in assay [3]; in assay [7]; in [8]; in the assay on C33A) was “inactive” each time. For the same molecule, the Potency result in the assay with CAOV3, with CASKI, in the assay with Es-2, in the assay with Hek293T, with JEG-3 and in the assay on OV90 was “inactive” throughout. Further, the Potency result with PA-1, in the assay with Tov-21-G and in the assay with Tov112D was “inactive” in each case. For the same molecule, the outcome (in [5]; in the assay on HaCat) was inactive. Further, the max response with NIH3T3 was -3.89%.

For `COC(=O)C12C(=O)C(C)(O)C(=O)C1(C)C(C)=CC1C3(C=O)CCC(OC(C)=O)C(C)(C)C3CCC12C` (stereo unspecified), the Potency entry in assay [2], in assay [3], in [4], in [6], in [7] and in assay [8] was “inactive” throughout. Also, the Potency result in the assay on C33A, in the assay on CAOV3, in the assay with CASKI, in the assay on Es-2, with Hek293T and with JEG-3 was “inactive” each time. The Potency result in the assay with OV90, in the assay on PA-1, in the assay on Tov-21-G and in the assay on Tov112D was “inactive” in each case. Moreover, the outcome in assay [5] was “inactive [at 25.7 µM]”. Moreover, the max response was -17.3% in the assay with HaCat and -2.03% with NIH3T3.

With `CCC1CN2CCc3cc(OC)c(OC)cc3C2CC1CC1=NCCc2cc(O)c(OC)cc21` (stereo unspecified), the Potency entry (in assay [1]; in [2]; in assay [3]; in assay [4]; in assay [7]; in the assay on C33A) was “inactive” each time. Further, the Potency entry in the assay with CAOV3, with CASKI, with Es-2, in the assay with Hek293T, in the assay on JEG-3 and in the assay with OV90 was “inactive” each time. Moreover, the Potency entry in the assay with PA-1, in the assay on Tov-21-G and in the assay with Tov112D was “inactive” in each case. In addition, the molecule was called inactive (in assay [5]; in the assay on HaCat).

Regarding `C[C@]12CC[C@H](O[C@@H]3O[C@H](CO)[C@@H](O)[C@H](O)[C@H]3O)CC1=CC[C@@H]1C2CC[C@]2(C)[C@@H](C3=CC(=O)OC3)CC[C@]12O` (stereo partly specified), the Potency result in [1], in assay [2], in assay [3], in assay [4], in assay [6] and in assay [7] was “inactive” throughout. Further, the Potency entry (in assay [8]; in the assay with JEG-3; in the assay on OV90) was “inactive” throughout. The outcome in [5] is “inactive [at 25.7 µM]”. In addition, the max response in the assay with NIH3T3 is 0.891%. For the same molecule, the Potency with Es-2 was 10 µM (active); with Tov-21-G, 6.31 µM (active); in the assay with Tov112D, 3.16 µM (active).
